Laboratory results as given in PubChem BioAssay (Tox21).
Results filed as inconclusive are left out. Values without a mark were called inactive. Calls of active or inactive are those of the source. Calls follow the shape of the dose curve; as a rule, active = well fitted cell-killing curve with a large enough effect in the repeat runs (not every such curve was filed as active); inconclusive = weak or mixed curves, or effect the other way; inactive = no such curve, though single readings can be large or run the other way.

Experiment: qHTS assay to identify small molecule antagonists of the farnesoid-X-receptor (FXR) signaling pathway - cell viability counter screen (AID 743221); also: nearly all actives have a fitted effect of over 50% in size
Conditions: FXR-bla HEK293T viability, CellTiter-Glo luminescence, 16 h; series mostly up to 62.6 µM; activity change, negative = cytotoxicity: at the top concentration
Text: National Center for Advancing Translational Sciences [NCATS]
NIH Chemical Genomics Center [NCGC]
U.S. Environmental Protection Agency [EPA]
National Institutes of Environmental Health Sciences [NIEHS]
National Toxicology Program [NTP]
U.S. Food and Drug Administration [FDA]
The farnesoid-X-receptor (FXR), a nuclear hormone receptor, is highly expressed in liver, intestine, kidney and adrenal cortex. Natural ligands of FXR are the bile acids (Cholic acid, Chenodeoxy cholic acid etc). FXR is an important regulator of diverse metabolic pathways, including the bile acid homeostasis, lipid and glucose metabolisms. FXR regulates the expression of target genes by binding either as a monomer or as a heterodimer with the retinoid X receptor (RXR). Numerous studies have reported that FXR exerts protective function during cholestasis, diabetes, liver regeneration, and cancer. To identify compounds that inhibit FXR signaling, GeneBLAzer FXR-UAS-bla HEK 293T cell line (Invitrogen, Carlsbad, CA) containing a beta-lactamase reporter gene under the control of a UAS response element was used to screen the Tox21 10K compound library. The cytotoxicity of the Tox21 compound library against the FXR-bla cell line was tested in parallel by measuring the cell viability using CellTiter-Glo assay in the same wells.
Tox21 Assay Protocol Summary:
FXR-bla cells were dispensed at 5000 cells/5uL/well in 1536-well black wall/clear bottom plates using a Multidrop Combi (Thermo Fisher Scientific, Waltham, MA) dispenser. After the assay plates were incubated at 37 C and 5% CO2 for 5 h, 23 nL of compounds dissolved in DMSO, positive controls or DMSO only was transferred to the assay plate by a Pintool station (Kalypsys, San Diego, CA), followed by addition of 1 uL Chenodeoxycholic acid (50 uM, final concentration in the wells). The assay plates were incubated at 37C for 16 h. After 1 uL of LiveBLAzerTM B/G FRET substrate was added using a Bioraptr Flying Reagent Dispenser (FRD) workstation (Beckman Coulter, Indianapolis, IN), the plates were incubated at room temperature for 2 h, and fluorescence intensity was measured by an Envision plate reader (PerkinElmer, Shelton, CT). For cell viability readout that measures cytotoxicity, 4uL/well of CellTiter-Glo reagent was added into the assay plates using a Bioraptr FRD. After 30 min incubation at room temperature, the luminescence intensity in the plates was measured using a ViewLux plate reader (PerkinElmer).
% is scaled to controls: 0 for no effect and ±100 for the full control effect.

Structure (SMILES)	outcome	activity change, negative = cytotoxicity
Clc1ccc(Cl)cc1	inactive	
Cc1cc(-c2cc(C)c(N)c(C)c2)cc(C)c1N		-16.1%
BrCCBr	inactive	
CCCCN(CC)C(=O)SCCC	inactive	
O=c1ccc(=O)[nH][nH]1	inactive	
CCNc1nc(NC(C)(C)C)nc(SC)n1	inactive	
Clc1cccc(Cl)c1Cl	inactive	
COC(=O)c1ccccc1N	inactive	
CCCN(CCC)c1c([N+](=O)[O-])cc(C(F)(F)F)cc1[N+](=O)[O-]	inactive	
Oc1ccccc1Cl	inactive	
CCCCN(CCCC)SN(C)C(=O)Oc1cccc2c1OC(C)(C)C2	inactive	
CON(C)C(=O)Nc1ccc(Cl)c(Cl)c1		0.787% [at 81.1 µM]
Nc1ccccc1C(=O)O	inactive	
C[C@]12CC[C@H]3[C@@H](CC[C@@]45O[C@@H]4C(O)=C(C#N)C[C@]35C)[C@@H]1CC[C@@H]2O	inactive	
CCCN(CCC)N=O	inactive	
CN(C)[C@@H]1C(=O)C(C(N)=O)=C(O)[C@@]2(O)C(=O)C3=C(O)c4c(O)cccc4[C@@](C)(O)[C@H]3C[C@@H]12	inactive	
Nc1ccc(Br)cc1	inactive	
CC(=O)C=C(C)C	inactive	
c1ccc2c(c1)oc1ccccc12	inactive	
Cc1cccc([N+](=O)[O-])c1	inactive	

Structure (SMILES)	outcome	activity change, negative = cytotoxicity
C#CCN(C)[C@H](C)Cc1ccccc1	inactive	
NCCc1ccc(O)cc1	inactive	
Cc1ccc(N)cc1N	inactive	
c1ccc(-c2ccccc2)cc1	inactive	
OCCN(CCO)CCO	inactive	
O=c1[nH]c2ccccc2c(=O)o1	inactive	
CC(Br)C(=O)O (stereo not given)		5.93% [at 81.1 µM]
O=[N+]([O-])c1ccccc1	inactive	
CCCCCCCCCl	inactive	
Clc1ccccc1Cl	inactive	
CC(C)C#N	inactive	
c1ccc(OP(Oc2ccccc2)Oc2ccccc2)cc1	inactive	
O=c1n(Cl)c(=O)n(Cl)c(=O)n1Cl	inactive	
Cn1cc(-c2ccccc2)c(=O)c(-c2cccc(C(F)(F)F)c2)c1	inactive	
c1cc2c3c(cccc3c1)CC2	inactive	
NCC(O)c1ccc(O)cc1 (stereo not given)	inactive	
ClCc1cccnc1	inactive	
CN(C)N=O	inactive	
CCCCCCCCCCCC#N	inactive	
CC(C)OC(=O)Nc1ccccc1	inactive	
